From PubChem BioAssay
Active and inactive are the calls of the source.

Experiments:
[1] = tested on: Plasmodium falciparum Sir2 (PF13_0152, Sir2A); experiment: pfSir2 binders on small-molecule microarrays, primary screen, biochemical, small-molecule microarray, 635 nm fluorescence (AID 1098); details: small-molecule microarray binding, fluorescence 635 nm; higher = more signal;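 also: score merges spot fluorescence intensity with its signal-to-noise ratio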
[2] = small-molecule microarray binders of probe aDKK1, primary screen, biochemical, biotinylated probe, 635/667 nm fluorescence (AID 1099); details: higher = more signal;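 also: score merges 667nm spot fluorescence with signal to noise across triplicate slides; reference of the scale not given here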
[3] = small-molecule microarray binders of probe aCHRDL2, primary screen, biochemical, biotinylated probe, 635/667 nm fluorescence (AID 1100); details: higher = more signal
[4] = splicing luciferase reporter signal modulators, primary screen, spliceosome inhibition project, cell-based, HEK293, splice +/- reporter (AID 1101); details: luminescence, 24 h, higher = more signal, called active from +8 up or from −8 down;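 also: HEK293 cells carrying a splicing-competent luciferase reporter gene; test concentration not given here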
[5] = biological target: Fibroblast growth factor 10 (Homo sapiens) (UniProt O15520); experiment: FGF10 binders on small-molecule microarrays, primary screen, biochemical, small-molecule microarray, 635 nm fluorescence (AID 1102); details: FGF10 binding, fluorescence 635 nm, higher = more signal
[6] = tested on: glycogen synthase kinase-3 (GSK3A per assay name; protocol says GSK3B); experiment: GSK3 binders on small-molecule microarrays, primary screen, biochemical, small-molecule microarray, 635 nm fluorescence, GSK3A (AID 1103); details: small-molecule microarray binding, fluorescence 635 nm; higher = more signal; also: the record names both GSK3A and GSK3B
[7] = biological target: Epidermal growth factor receptor (Homo sapiens) (UniProt P00533); experiment: EGFR binders on small-molecule microarrays, primary screen, biochemical, small-molecule microarray, 635 nm fluorescence (AID 1104); details: EGFR binding, higher = more signal;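 also: score merges 667 nm emission intensity with spot signal to noise over triplicate slides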
[8] = biological target: Follistatin-related protein 3 (Homo sapiens) (UniProt O95633); experiment: FSTL3 binders on small-molecule microarrays, primary screen, biochemical, small-molecule microarray, 635 nm fluorescence (AID 1105); details: FSTL3 binding, higher = more signal;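 also: score merges emission near 667 nm and signal to noise per printed spot across three slides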
[9] = biological target: Dickkopf-related protein 1 (Homo sapiens) (UniProt O94907); experiment: DKK1 binders on small-molecule microarrays, primary screen, biochemical, small-molecule microarray, 635 nm fluorescence scan (AID 1106); details: DKK1 binding, higher = more signal;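 also: score merges emission near 667 nm with signal to noise over three replicate slides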
[10] = tested on: Inhibin beta A chain (activin A); experiment: INHBA (activin A) binders on microarrays, primary screen, biochemical, small-molecule microarray, 635 nm fluorescence scan (AID 1107); details: small-molecule microarray binding, higher = more signal;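 also: mouse activin A protein probed at 4.33 µg/mL on printed slides; score merges bound-protein fluorescence near 667 nm with spot signal-to-noise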

Chain of Dickkopf-related protein 1 (Homo sapiens) (O94907 whole entry, looked up): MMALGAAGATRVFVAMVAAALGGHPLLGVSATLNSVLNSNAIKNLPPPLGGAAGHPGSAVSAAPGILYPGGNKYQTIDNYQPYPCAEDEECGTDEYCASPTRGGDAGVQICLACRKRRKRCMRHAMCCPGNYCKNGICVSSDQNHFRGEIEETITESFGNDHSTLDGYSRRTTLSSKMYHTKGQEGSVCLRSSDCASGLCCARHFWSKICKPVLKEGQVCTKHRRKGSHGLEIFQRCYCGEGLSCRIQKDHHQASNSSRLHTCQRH
Chain of Epidermal growth factor receptor (Homo sapiens) (P00533 whole entry, looked up): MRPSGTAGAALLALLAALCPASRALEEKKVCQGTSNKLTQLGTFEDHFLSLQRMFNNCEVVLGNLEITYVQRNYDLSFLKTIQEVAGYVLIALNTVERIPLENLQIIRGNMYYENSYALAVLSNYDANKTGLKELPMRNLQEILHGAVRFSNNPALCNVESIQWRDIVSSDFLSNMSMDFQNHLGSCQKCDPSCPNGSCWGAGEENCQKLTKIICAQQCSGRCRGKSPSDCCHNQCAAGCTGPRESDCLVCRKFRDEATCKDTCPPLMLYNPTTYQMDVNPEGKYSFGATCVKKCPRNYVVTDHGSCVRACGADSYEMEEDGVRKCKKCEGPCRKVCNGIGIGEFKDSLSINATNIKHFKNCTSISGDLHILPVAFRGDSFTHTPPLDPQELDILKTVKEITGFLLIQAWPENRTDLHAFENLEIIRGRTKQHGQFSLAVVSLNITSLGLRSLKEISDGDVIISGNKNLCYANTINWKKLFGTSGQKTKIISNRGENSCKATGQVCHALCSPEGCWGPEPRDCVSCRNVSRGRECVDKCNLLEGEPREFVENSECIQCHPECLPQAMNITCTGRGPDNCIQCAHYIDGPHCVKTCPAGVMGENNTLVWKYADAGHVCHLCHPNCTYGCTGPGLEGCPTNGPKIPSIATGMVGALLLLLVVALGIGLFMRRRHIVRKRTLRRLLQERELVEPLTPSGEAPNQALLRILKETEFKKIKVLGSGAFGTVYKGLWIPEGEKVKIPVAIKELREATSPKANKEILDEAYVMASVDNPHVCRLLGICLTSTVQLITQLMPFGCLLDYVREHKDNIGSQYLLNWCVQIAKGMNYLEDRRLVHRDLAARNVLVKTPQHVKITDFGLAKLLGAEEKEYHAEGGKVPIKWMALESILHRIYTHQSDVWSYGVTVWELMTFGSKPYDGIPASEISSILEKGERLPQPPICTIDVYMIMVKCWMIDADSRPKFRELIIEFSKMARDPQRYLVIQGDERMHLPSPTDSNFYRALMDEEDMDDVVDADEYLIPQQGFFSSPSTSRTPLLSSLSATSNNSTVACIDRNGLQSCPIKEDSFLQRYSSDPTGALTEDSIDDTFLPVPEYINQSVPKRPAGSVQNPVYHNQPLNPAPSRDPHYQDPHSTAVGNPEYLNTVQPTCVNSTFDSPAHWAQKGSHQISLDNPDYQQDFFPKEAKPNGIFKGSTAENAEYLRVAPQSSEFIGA
Chain of Fibroblast growth factor 10 (Homo sapiens) (O15520 whole entry, looked up): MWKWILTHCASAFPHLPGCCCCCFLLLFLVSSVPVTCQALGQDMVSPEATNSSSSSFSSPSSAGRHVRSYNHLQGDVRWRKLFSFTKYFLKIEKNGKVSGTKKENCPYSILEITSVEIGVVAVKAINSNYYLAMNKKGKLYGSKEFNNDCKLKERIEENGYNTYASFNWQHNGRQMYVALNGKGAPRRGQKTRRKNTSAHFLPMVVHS
Chain of Follistatin-related protein 3 (Homo sapiens) (O95633 whole entry, looked up): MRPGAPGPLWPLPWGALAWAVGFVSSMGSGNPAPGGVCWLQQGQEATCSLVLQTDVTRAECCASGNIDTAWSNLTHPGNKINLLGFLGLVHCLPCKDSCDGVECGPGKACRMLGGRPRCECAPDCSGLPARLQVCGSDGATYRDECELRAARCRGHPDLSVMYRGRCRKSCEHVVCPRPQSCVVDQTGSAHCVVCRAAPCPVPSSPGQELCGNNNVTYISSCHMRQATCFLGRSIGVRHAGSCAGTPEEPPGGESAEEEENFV

Row | SMILES | composite z-score [1] | composite z-score [2] | composite z-score [3] | z-score [4] | composite z-score [5] | composite z-score [6] | composite z-score [7] | composite z-score [8] | composite z-score [9] | composite z-score [10]
1 | O=C(O)[C@]1(Cc2ccccc2)N=C(c2ccc(OCCCO)cc2)O[C@@H]1c1ccccc1 | 0.122 | 0.568 | 0.926 | 0.771 (inactive) | -0.74 | -1.23 | -0.856 | -1.07 | -1.16 | 0.848
2 | Cc1ccc(S[C@]2(C(=O)NCC(C)C)CC(=O)N(Cc3ccccc3Cl)[C@@H]2c2ccc(CO)cc2I)cc1 | 1.22 | 0.117 | 0.791 | -0.611 (inactive) | -0.85 | -0.408 | -0.409 | -0.615 | -0.557 | 0.67
3 | NC(=O)NCC#Cc1ccc2c(c1)[C@]1(C(=O)N2)[C@H](C(=O)Nc2nc3ccccc3s2)[C@H]2C(=O)O[C@H](c3ccccc3)[C@H](c3ccccc3)N2[C@@H]1c1ccc(O)cc1 | 0.726 | 0.636 | 0.212 | 0.232 (inactive) | 1 | 0.163 | 0.278 | 0.53 | 0.246 | 0.744
4 | COc1cc(CO)cc(I)c1O[C@H]1C=C(C(=O)NCCO)C[C@@H](N(Cc2ccc(F)cc2)C(=O)C2CCCO2)[C@@H]1O (stereo not given in full) | 0.0885 | -0.139 | -0.697 | -0.0727 (inactive) | 0.182 | 0.1 | 0.346 | 0.203 | 0.208 | 0.676
5 | O=C(CS)NCCCCCCNC(=O)[C@H]1C[C@H]2C(=O)N[C@@H](Cc3ccccc3)C(=O)N2[C@H]1c1cccc(OCCO)c1 | 1.62 | -0.0581 | 0.232 | 0.479 (inactive) | 1.51 | 1.25 | 1.39 | 1.52 | 1.34 | 0.68
6 | NC(=O)NCC#Cc1ccc2c(c1)[C@]1(C(=O)N2)[C@H](c2ccc(O)cc2)N2[C@H](c3ccccc3)[C@H](c3ccccc3)OC(=O)[C@H]2[C@@H]1C(=O)Nc1nc2ccccc2s1 | 0.836 | 0.645 | 0.985 | 1.11 (inactive) | 1.25 | 0.0394 | 0.581 | 1.05 | 0.666 | 1.17
7 | COCCOC(=O)N1C(=O)[C@@]2(c3cc(C#CCNC(N)=O)ccc31)[C@H](C(=O)N1CCCCCCC1)[C@H]1C(=O)O[C@H](c3ccccc3)[C@H](c3ccccc3)N1[C@@H]2c1ccc(O)cc1 | 1.25 | -0.124 | 0.526 | 0.392 (inactive) | 0.527 | 1 | 0.734 | 1.28 | 0.751 | 1.27
8 | Cc1ccc(S[C@]2(C(=O)NCc3ccccc3)CC(=O)N(C(C)C)[C@@H]2c2ccc(CO)cc2I)cc1 | 0.169 | 0.378 | 1.16 | 0.0407 (inactive) | -0.991 | -0.687 | -0.474 | -1.04 | -1.67 | 0.929
9 | CCCCC(CC)C(O)C1C=CC2C(=O)N(c3ccccc3)C(=O)C2N1Nc1ccc([N+](=O)[O-])cc1 (stereo not given) | 1.31 | 0.68 | 0.457 | 0.63 (inactive) | 1.01 | 1.34 | 0.444 | 1.34 | 0.155 | 0.532
10 | COC(=O)c1c(CC[C@@H](CO)NC(=O)N[C@H](Cn2cc(-c3ccccc3C)nn2)C(C)C)oc(C(C)=O)c1C(=O)OC | 0.404 | -0.177 | -0.076 | -1.71 (inactive) | 0.289 | -0.79 | -0.937 | -0.806 | -0.482 | -0.252
11 | [N-]=[N+]=NCc1ccccc1C[C@@]1(C(N)=O)N=C(c2ccc(OCCCO)cc2)O[C@@H]1c1ccccc1CN=[N+]=[N-] | 0.448 | 1.09 | 0.378 | 0.515 (inactive) | 1.26 | 0.989 | -0.238 | 0.165 | 0.0137 | 0.764
12 | CN1C(=O)C2C(C1=O)C1C=C(c3ccc(CO)cc3)C2C(c2cccs2)N1Cc1cccc(OC(F)(F)F)c1 (stereo not given) | 1.06 | 0.0564 | -0.137 | -0.243 (inactive) | 1.07 | 1.27 | 0.0302 | 1.17 | 0.483 | 0.614
13 | C=CCOC(=O)[C@@H]1[C@H]2C(=O)O[C@H](c3ccccc3)[C@H](c3ccccc3)N2[C@H](c2ccc(OCCOC(=O)[C@H]3C[C@H]4C(=O)N[C@@H](CCCCNC(C)=O)C(=O)N4[C@H]3c3cccc(OCCO)c3)cc2)[C@@]12C(=O)Nc1ccc(I)cc12 | 1.52 | 0.453 | 0.182 | 0.357 (inactive) | 0.909 | 1.32 | 0.771 | 1.23 | 1.45 | 0.124
14 | COCCCNC(=O)[C@@]1(Sc2ccc(C)cc2)CC(=O)N(C2Cc3ccccc3C2)[C@@H]1c1ccc(CO)cc1I | 0.693 | 0.59 | 0.947 | -0.697 (inactive) | -0.235 | -1.1 | -0.689 | -1.58 | -1.77 | 0.388
15 | [N-]=[N+]=NCc1ccccc1C[C@@]1(C(=O)NCCN2CCOCC2)N=C(c2ccc(OCCCO)cc2)O[C@@H]1c1ccccc1N=[N+]=[N-] | 1.15 | 0.75 | 0.45 | -1.7 (inactive) | 0.778 | 1.08 | 0.283 | 0.325 | -0.194 | 0.822
16 | COC(=O)[C@@]1(Cc2ccccc2)[C@H]2c3cc(C(=O)N4CCCC4)n(C[C@H](O)CO)c3C[C@H]2CN1C(=O)c1ccccc1 | 1.06 | 0.571 | 1.01 | 0.797 (inactive) | -0.209 | -0.0288 | -0.455 | 0.0783 | -1.11 | 0.956
17 | CC1CC/C=C\[C@H]2OC34C=CCN(C(C)C)C(=O)[C@H]3N(CCCCCO)C(=O)[C@@H]4C2C(=O)O1 (stereo not given in full) | 0.382 | -0.0733 | 0.655 | -0.356 (inactive) | -0.82 | -0.609 | -1.4 | -1.05 | -1.73 | -0.15
18 | CCOC(=O)C[C@H]1[C@H](OC(=O)Cc2ccc3c(c2)OCO3)[C@@H](NC(=O)Cc2ccc(OC)cc2)c2cc(OCCCO)ccc2N1C(=O)c1ccccc1 | 1.07 | 0.423 | 0.383 | -0.484 (inactive) | 0.647 | 0.614 | 0.0042 | 0.312 | 0.149 | 0.265
19 | CC1CC/C=C\[C@H]2OC34C=CCN(c5ccc6ccccc6c5)C(=O)[C@H]3N(C(CO)C(C)C)C(=O)[C@@H]4C2C(=O)O1 (stereo not given in full) | 0.675 | -0.305 | 0.623 | 6.6e-05 (inactive) | -0.209 | -0.176 | -0.56 | -0.163 | -0.495 | 1.2
20 | CC(CO)N1C(=O)[C@@H]2C3C(=O)OCCC/C=C\[C@H]3OC23C=CCN(Cn2nnc4ccccc42)C(=O)[C@@H]13 (stereo not given in full) | 1.82 | -0.0595 | -0.102 | -0.411 (inactive) | -0.134 | -0.527 | -0.718 | -0.474 | -0.361 | 0.339
21 | COCCOC(=O)N1C(=O)[C@@]2(c3cc(C#CC4=CCCCC4)ccc31)[C@H](c1ccc(O)cc1)N1[C@H](c3ccccc3)[C@H](c3ccccc3)OC(=O)[C@H]1[C@@H]2C(=O)Nc1nc2ccccc2s1 | 1.56 | 0.663 | -0.277 | 0.51 (inactive) | 1.33 | 1.24 | 0.383 | 1.19 | 0.45 | 0.248
22 | C[C@]1(C(=O)O)c2ccccc2C(=O)N(Cc2ccccc2)[C@H]1c1ccc(CO)cc1 | 1.51 | 0.44 | 1.11 | -0.602 (inactive) | -1.97 | -1.83 | -1.63 | -1.38 | -1.64 | 0.463
23 | C=C(C(=O)CC[C@H](OC(C)=O)c1cccc(OCCO)c1)C(C)C | -0.382 | -0.352 | -0.115 | 0.143 (inactive) | -0.924 | -1.24 | -1.31 | -0.835 | -1.07 | 0.0244
24 | [N-]=[N+]=NCc1ccccc1C[C@]1(C(=O)NCC(O)CO)N=C(c2ccc(OCCCO)cc2)O[C@H]1c1ccccc1CN=[N+]=[N-] (stereo not given in full) | 0.425 | 0.384 | 0.953 | -0.47 (inactive) | 1.08 | 1.15 | -0.154 | -0.392 | -0.749 | 0.387
25 | CC(=O)N1Cc2ccccc2C[C@]2(N=C(c3ccc(OCCCO)cc3)O[C@@H]2c2ccccc2)C1=O | 1.55 | 0.835 | 1.05 | -2.31 (inactive) | 0.897 | 1.26 | 0.17 | 0.33 | 0.275 | 0.503
26 | COc1ccc(C(O)C2C=CC3C(=O)N(C)C(=O)C3N2N2CCCCC2)cc1 (stereo not given) | 1.23 | 0.297 | 0.378 | 1.33 (inactive) | 0.632 | 1.09 | 0.579 | 0.306 | 0.224 | 1.31
27 | COC(=O)[C@@]1(Cc2ccc(OC)cc2)[C@H]2c3cc(C(=O)N4CCCC4)n(CCc4cc5ccccc5[nH]4)c3C[C@H]2CN1C(=O)c1ccccc1 | 1.52 | 1.64 | 1.43 | 0.0555 (inactive) | 0.893 | 0.591 | 0.124 | 1.2 | -0.281 | 0.881
